Data taken from PubChem BioAssay (NCI).
The panel holds about 83,000 compounds, 20% with a hit somewhere; the sample as a whole holds those more often.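 The test compound was applied at a single concentration to cells in 96-well plates for 48 hours, and percent growth was recorded.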 Calls of active or inactive are those of the source. The calls were made as follows: active = growth percent below 10; inactive = the rest.

Tests used:
Test in all cases: NCI-60 one-dose screen, 48 h (100 = growth as untreated, 0 = no growth, -100 = all killed)
Conditions in all cases: 10 µM unless noted
HCT-15 colon = test system: HCT-15 colon
HT29 colon = test system: HT29 colon
SNB-75 CNS = test system: SNB-75 CNS
SNB-19 CNS = test system: SNB-19 CNS
U251 CNS = test system: U251 CNS
PC-3 prostate = test system: PC-3 prostate
SK-MEL-5 melanoma = test system: SK-MEL-5 melanoma
UACC-62 melanoma = test system: UACC-62 melanoma
LOX IMVI melanoma = test system: LOX IMVI melanoma
SK-MEL-28 melanoma = test system: SK-MEL-28 melanoma
SK-MEL-2 melanoma = test system: SK-MEL-2 melanoma
EKVX NSCLC = test system: EKVX NSCLC
SN12C renal = test system: SN12C renal
UO-31 renal = test system: UO-31 renal
TK-10 renal = test system: TK-10 renal
ACHN renal = test system: ACHN renal
CAKI-1 renal = test system: CAKI-1 renal
A498 renal = test system: A498 renal
CCRF-CEM leukemia = test system: CCRF-CEM leukemia
MOLT-4 leukemia = test system: MOLT-4 leukemia

Measured: growth

Cc1ccc(-c2nc3nc(-c4ccccc4)nc(N4CCN(S(=O)(=O)c5ccccc5)CC4)c3o2)cc1
inactive: HCT-15 colon 103% | HT29 colon 97.7% | SNB-19 CNS 32.9% | U251 CNS 78.9% | PC-3 prostate 96.4% | SK-MEL-5 melanoma 95% | UACC-62 melanoma 101% | LOX IMVI melanoma 96.7% | SK-MEL-28 melanoma 106% | SK-MEL-2 melanoma 76.9% | EKVX NSCLC 96.1% | SN12C renal 94.3% | UO-31 renal 99.2% | TK-10 renal 79.1% | ACHN renal 72% | CAKI-1 renal 84% | A498 renal 99.3% | CCRF-CEM leukemia 108% | MOLT-4 leukemia 102%
active: SNB-75 CNS -17.2%

N#Cc1ccccc1-c1ccc(Cn2c(-c3cscn3)nc3c(Cl)cccc32)cc1
inactive: HCT-15 colon 77.9% | HT29 colon 71% | SNB-75 CNS 78% | SNB-19 CNS 88.5% | U251 CNS 79.1% | PC-3 prostate 54.4% | SK-MEL-5 melanoma 55.3% | UACC-62 melanoma 75% | LOX IMVI melanoma 65.7% | SK-MEL-28 melanoma 105% | SK-MEL-2 melanoma 75.9% | EKVX NSCLC 76.9% | SN12C renal 91.2% | UO-31 renal 46% | TK-10 renal 81.4% | ACHN renal 80.8% | CAKI-1 renal 70.9% | A498 renal 74.8% | CCRF-CEM leukemia 65.8% | MOLT-4 leukemia 48.2%

N#CSc1c[nH]c2ccc(/C=C/C(=O)/C=C(/C=C/c3ccc4[nH]cc(SC#N)c4c3)OB(F)F)cc12
inactive: SNB-75 CNS 18% | SNB-19 CNS 38.2% | A498 renal 69.1%
active: HCT-15 colon -73.7% | HT29 colon -53.6% | U251 CNS -27% | PC-3 prostate -22.5% | SK-MEL-5 melanoma 9.1% | UACC-62 melanoma -43% | LOX IMVI melanoma -91.4% | SK-MEL-28 melanoma -1.41% | SK-MEL-2 melanoma -30.3% | EKVX NSCLC -5.64% | SN12C renal -38.1% | UO-31 renal -99.3% | TK-10 renal -0.38% | ACHN renal -86.4% | CAKI-1 renal -71.5% | CCRF-CEM leukemia -27.7% | MOLT-4 leukemia -37.9%

COc1cc(/C=C(/c2ccccc2)[N+](=O)[O-])c(OC)c2c1OCO2
active: HCT-15 colon -30% | HT29 colon 1.28% | SNB-75 CNS -92.6% | SNB-19 CNS -17.1% | U251 CNS -92.9% | PC-3 prostate -50.5% | SK-MEL-5 melanoma -40.9% | UACC-62 melanoma -29.2% | LOX IMVI melanoma -87.6% | SK-MEL-28 melanoma -12.1% | SK-MEL-2 melanoma -23% | EKVX NSCLC -10.5% | SN12C renal -39% | UO-31 renal -100% | TK-10 renal -88.1% | ACHN renal -70.1% | CAKI-1 renal -65.2% | A498 renal -14% | CCRF-CEM leukemia -6.26% | MOLT-4 leukemia -10.5%

O=C(/C=C/c1ccc([N+](=O)[O-])cc1)c1ccccc1
inactive: HCT-15 colon 77.2% | HT29 colon 50.7% | SNB-75 CNS 83.4% | SNB-19 CNS 98.5% | U251 CNS 80.8% | PC-3 prostate 77.5% | SK-MEL-5 melanoma 94.5% | UACC-62 melanoma 94.9% | LOX IMVI melanoma 61.4% | SK-MEL-28 melanoma 103% | SK-MEL-2 melanoma 91.1% | EKVX NSCLC 90.8% | SN12C renal 99.8% | UO-31 renal 74.8% | TK-10 renal 68.9% | ACHN renal 99.6% | CAKI-1 renal 96.2% | A498 renal 103% | CCRF-CEM leukemia 76.7% | MOLT-4 leukemia 55.1%

COC(=O)c1c2c(c(C)[n+]([O-])c1C)C(=O)C(NCCN1CCOCC1)=CC2=O
inactive: HCT-15 colon 69.1% | HT29 colon 27.4% | SNB-75 CNS 106% | SNB-19 CNS 87.5% | U251 CNS 83.6% | PC-3 prostate 75.2% | SK-MEL-5 melanoma 48.5% | UACC-62 melanoma 68.4% | LOX IMVI melanoma 57.2% | SK-MEL-28 melanoma 95.2% | SK-MEL-2 melanoma 78.2% | EKVX NSCLC 65.8% | SN12C renal 59% | UO-31 renal 82.2% | TK-10 renal 111% | ACHN renal 85.5% | CAKI-1 renal 73% | A498 renal 129% | CCRF-CEM leukemia 80.2% | MOLT-4 leukemia 88.1%

Cc1c(C(C)(C)O)cn2ncnc(Oc3ccc(NC(=O)Nc4ccc(Cl)c(C(F)(F)F)c4)cc3)c12
inactive: HCT-15 colon 36.8% | HT29 colon 34.6% | SNB-75 CNS 33.8% | SNB-19 CNS 30.8% | U251 CNS 31.8% | PC-3 prostate 21.5% | SK-MEL-5 melanoma 56.2% | UACC-62 melanoma 55.5% | SK-MEL-28 melanoma 53.1% | SK-MEL-2 melanoma 75.9% | EKVX NSCLC 30.8% | SN12C renal 44.3% | UO-31 renal 50.9% | TK-10 renal 45.9% | ACHN renal 21% | CAKI-1 renal 29.2% | A498 renal 11.6% | CCRF-CEM leukemia 34.1% | MOLT-4 leukemia 18.2%
active: LOX IMVI melanoma -9.63%

COC(=O)N/N=C/c1c[n+]([O-])c2ccccc2[n+]1[O-]
inactive: HCT-15 colon 106% | HT29 colon 106% | SNB-75 CNS 100% | SNB-19 CNS 104% | U251 CNS 96.6% | PC-3 prostate 86% | SK-MEL-5 melanoma 114% | UACC-62 melanoma 101% | LOX IMVI melanoma 97.7% | SK-MEL-28 melanoma 105% | SK-MEL-2 melanoma 112% | EKVX NSCLC 100% | SN12C renal 99.6% | UO-31 renal 86.6% | TK-10 renal 119% | ACHN renal 100% | CAKI-1 renal 89.1% | A498 renal 98% | CCRF-CEM leukemia 94% | MOLT-4 leukemia 104%

O=C1OCC2=C1C(c1cccc([N+](=O)[O-])c1)c1cc3c(cc1N2CCO)CCC3 (stereo not given)
inactive: SNB-75 CNS 41.9% | SNB-19 CNS 25% | U251 CNS 13.8% | PC-3 prostate 21.7% | UACC-62 melanoma 43.9% | LOX IMVI melanoma 20.5% | SK-MEL-28 melanoma 53.7% | SK-MEL-2 melanoma 17.7% | EKVX NSCLC 36.8% | SN12C renal 36.3% | UO-31 renal 39% | TK-10 renal 60.1% | ACHN renal 27.5% | CAKI-1 renal 31% | MOLT-4 leukemia 14%
active: HCT-15 colon 9.41% | HT29 colon 3.43% | SK-MEL-5 melanoma 1.24% | A498 renal -5.04% | CCRF-CEM leukemia 7.25%

O=C(NCCCN1CCCCC1)c1ccc(-c2nc3ccc4[nH]ncc4c3c3c2CCCC3)cc1
active: A498 renal -10%
inactive: HCT-15 colon 58.4% | HT29 colon 50.7% | SNB-75 CNS 17.6% | SNB-19 CNS 78.2% | U251 CNS 66.7% | PC-3 prostate 29% | SK-MEL-5 melanoma 76.2% | UACC-62 melanoma 62.6% | LOX IMVI melanoma 48.3% | SK-MEL-28 melanoma 72.2% | SK-MEL-2 melanoma 81.4% | EKVX NSCLC 67.4% | SN12C renal 50.4% | UO-31 renal 54.4% | TK-10 renal 43.7% | ACHN renal 27.4% | CAKI-1 renal 10.9% | CCRF-CEM leukemia 21.6% | MOLT-4 leukemia 18.4%

O=C1C(N2CCOCC2)=C(I)C(=O)c2ncccc21
inactive: HCT-15 colon 67.1% | HT29 colon 102% | SNB-75 CNS 66.3% | SNB-19 CNS 73% | U251 CNS 61.9% | PC-3 prostate 79.4% | SK-MEL-5 melanoma 89.4% | UACC-62 melanoma 69.5% | LOX IMVI melanoma 43.4% | SK-MEL-28 melanoma 96.6% | SK-MEL-2 melanoma 91.1% | EKVX NSCLC 89.3% | SN12C renal 60.6% | UO-31 renal 54.3% | TK-10 renal 111% | ACHN renal 58.7% | CAKI-1 renal 76.1% | A498 renal 102% | CCRF-CEM leukemia 62.4% | MOLT-4 leukemia 50.5%

Fc1ccc(NC(c2ccc(F)cc2)C2CCN(CCCCc3ccccc3)CC2)cc1 (stereo not given)
inactive: HCT-15 colon 29.3% | SNB-75 CNS 63.4% | SNB-19 CNS 50% | U251 CNS 16.6% | PC-3 prostate 35% | UACC-62 melanoma 26% | LOX IMVI melanoma 11.3% | SK-MEL-28 melanoma 60.1% | SK-MEL-2 melanoma 69.6% | EKVX NSCLC 52.9% | SN12C renal 29% | UO-31 renal 38.8% | TK-10 renal 49% | ACHN renal 53.8% | CAKI-1 renal 49.1% | A498 renal 17.2%
active: HT29 colon 3.89% | SK-MEL-5 melanoma -3.5% | CCRF-CEM leukemia 8.3% | MOLT-4 leukemia 4.36%

C=C(CNCCO)[C@@H]1CC[C@]2(CO)CC[C@]3(C)[C@H](CC[C@@H]4[C@@]5(C)CCC(NCCc6ccc(O)cc6)C(C)(C)[C@@H]5CC[C@]43C)[C@@H]12 (stereo not given in full)
active: HCT-15 colon -88.4% | HT29 colon -68.7% | SNB-75 CNS -97.8% | SNB-19 CNS -72.9% | U251 CNS -92.7% | PC-3 prostate -43.4% | SK-MEL-5 melanoma -95.3% | UACC-62 melanoma -81.5% | LOX IMVI melanoma -89.8% | SK-MEL-28 melanoma -94.1% | SK-MEL-2 melanoma -84.1% | EKVX NSCLC -75.3% | SN12C renal -73.7% | UO-31 renal -95.4% | TK-10 renal -89.4% | ACHN renal -96.6% | CAKI-1 renal -85.8% | A498 renal -87.5% | CCRF-CEM leukemia -28.5% | MOLT-4 leukemia -30.3%

CCN1CCN(C(=O)[C@]23CC[C@@H](C)[C@H](C)[C@@H]2C2=CC[C@@H]4[C@@]5(C)CCC(=O)C(C)(C)[C@@H]5CC[C@@]4(C)[C@]2(C)CC3)CC1
inactive: SNB-19 CNS 20.9% | SK-MEL-2 melanoma 12.3% | EKVX NSCLC 28.4% | TK-10 renal 18.7% | CAKI-1 renal 23.8%
active: HCT-15 colon 8.58% | HT29 colon -12% | SNB-75 CNS -3.49% | U251 CNS -44.9% | PC-3 prostate 4.66% | SK-MEL-5 melanoma -84.1% | UACC-62 melanoma -46.1% | LOX IMVI melanoma -85.2% | SK-MEL-28 melanoma -64.7% | SN12C renal 7.97% | UO-31 renal -9.67% | ACHN renal 9.64% | A498 renal -17.8% | CCRF-CEM leukemia -8.01% | MOLT-4 leukemia -15.9%

O=C(CCN1CCOCC1)Nc1cccc(-n2cc(-c3ccncc3)c(-c3ccc(Cl)c(O)c3)n2)c1
active: HT29 colon -7.51% | SNB-75 CNS -1.7%
inactive: HCT-15 colon 28.5% | SNB-19 CNS 48.8% | U251 CNS 27.7% | PC-3 prostate 11.4% | SK-MEL-5 melanoma 20.3% | UACC-62 melanoma 43.1% | LOX IMVI melanoma 23.1% | SK-MEL-28 melanoma 49.6% | SK-MEL-2 melanoma 14.8% | EKVX NSCLC 55.7% | SN12C renal 42.8% | UO-31 renal 41.9% | TK-10 renal 54.5% | ACHN renal 34.2% | CAKI-1 renal 38.6% | A498 renal 10.9% | CCRF-CEM leukemia 17.7% | MOLT-4 leukemia 28.6%
